Source: PubChem BioAssay AID1159580 (chemical genetic matrix, 2015)
Values joined by “and” are separate entries in the source; they are usually repeats but may differ in a detail not shown here. Identical values can stand only once. In all, about 5,500 compounds went through this assay and about 2,000 (36%) were called active. Inconclusive results (about 18%) are left out. Cut-off read from the data, not from the text of the source: active = normalized growth mostly below about 0.91 (no sharp cut-off); inconclusive = no clear call, values can overlap the other calls; inactive = mostly above about 0.92. This is one part of the list.

Assay: chemical genetic growth profiling, strain panel (AID 1159580);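 note: tested at 20 µM; growth read once vehicle control cultures reached saturation at 30 °C; 1 = growth at the plate median or of vehicle wells; lower values mean less growth of the strain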
Details: S. cerevisiae deletion strains, growth OD

Measured: normalized growth

Nc1cc(-c2ccncc2)c[nH]c1=O
active: locus YAL021C, strain ccr4, active compounds read low 0.86 | locus YAL026C, strain drs2, active compounds read low 0.802 | locus YAL030W, strain snc1, active compounds read low 0.885 | locus YBL061C, strain skt5, active compounds read low 0.899 | locus YBR009C, strain hhf1, active compounds read low 0.671 | locus YBR023C, strain chs3, active compounds read low 0.832 | locus YBR231C, strain swc5, active compounds read low 0.562 | locus YBR279W, strain paf1, active compounds read low 0.63 | locus YCL011C, strain gbp2, active compounds read low 0.833 | locus YCL016C, strain dcc1, active compounds read low 0.567 | locus YCL061C, strain MRC1, active compounds read low 0.901 | locus YCL069W, strain vba3, active compounds read low 0.757 | locus YDL134C, strain PPH21, active compounds read low 0.823 | locus YDR069C, strain doa4, active compounds read low 0.885 | locus YDR297W, strain sur2, active compounds read low 0.856 | locus YDR318W, strain mcm21, active compounds read low 0.809 | locus YDR334W, strain swr1, active compounds read low 0.664 | locus YDR388W, active compounds read low 0.919 | locus YDR392W, strain spt3, active compounds read low 0.265 | locus YEL003W, strain gim4, active compounds read low 0.624 | locus YEL061C, strain CIN8 (second series), active compounds read low 0.787 | locus YER016W, strain bim1, active compounds read low 0.672 | locus YER155C, strain BEM2 (second series), active compounds read low 0.368 | locus YER167W, strain BCK2, active compounds read low 0.86 | locus YFR010W, strain ubp6, active compounds read low 0.863 | locus YGL086W, strain mad1, active compounds read low 0.872 | locus YGL173C, strain kem1, active compounds read low 0.715 | locus YGL240W, strain doc1, active compounds read low 0.684 | locus YGL248W, strain PDE1, active compounds read low 0.678 | locus YGL253W, strain hxk2, active compounds read low 0.523 | locus YGR078C, strain PAC10, active compounds read low 0.527 | locus YGR252W, strain gcn5, active compounds read low 0.706 | locus YHR013C, strain ard1, active compounds read low 0.506 | locus YHR027C, strain rpn1, active compounds read low 0.872 | locus YHR142W, strain chs7, active compounds read low 0.705 | locus YIL066C, strain RNR3, active compounds read low 0.74 | locus YJL095W, strain BCK1 (second series), active compounds read low 0.714 | locus YJL164C, strain tpk1, active compounds read low 0.69 | locus YJL166W, strain qcr8, active compounds read low 0.539 | locus YJL187C, strain SWE1, active compounds read low 0.755
inactive: locus YBR021W, strain FUR4, active compounds read low 0.952 | locus YBR171W, strain sec66, active compounds read low 0.966 | locus YBR229C, strain ROT2, active compounds read low 0.952 | locus YCL029C, strain bik1, active compounds read low 0.988 | locus YCR088W, strain abp1, active compounds read low 0.925 | locus YDL005C, strain med2, active compounds read low 0.971 | locus YDL035C, strain GPR1, active compounds read low 0.907 | locus YDL040C, strain nat1, active compounds read low 0.936 | locus YDL074C, strain BRE1, active compounds read low 0.913 | locus YDL101C, strain DUN1, active compounds read low 0.994 | locus YDL185W, strain tfp1, active compounds read low 0.973 | locus YDL192W, strain arf1, active compounds read low 0.974 | locus YDR001C, strain nth1, active compounds read low 0.972 | locus YDR101C, strain arx1, active compounds read low 0.977 | locus YDR137W, strain rgp1, active compounds read low 0.976 | locus YDR159W, strain sac3, active compounds read low 0.928 | locus YDR162C, strain NBP2, active compounds read low 0.949 | locus YDR195W, strain ref2 0.951 | locus YDR335W, strain msn5, active compounds read low 0.934 | locus YDR502C, strain sam2, active compounds read low 0.926 | locus YEL037C, strain rad23, active compounds read low 0.937 | locus YEL061C, strain CIN8, active compounds read low 0.98 | locus YER015W, strain faa2, active compounds read low 0.993 | locus YER110C, active compounds read low 0.983 | locus YER111C, strain swi4, active compounds read low 0.979 | locus YER155C, strain BEM2, active compounds read low 0.963 | locus YGL078C, strain dbp3, active compounds read low 0.976 | locus YGL167C, strain pmr1, active compounds read low 0.974 | locus YGL227W, strain vid30, active compounds read low 0.96 | locus YGR135W, strain pre9, active compounds read low 0.945 | locus YGR229C, strain SMI1, active compounds read low 0.923 | locus YHR030C, strain SLT2, active compounds read low 0.959 and 1.04 | locus YHR079C, strain IRE1 (second series), active compounds read low 0.988 | locus YHR079C, strain IRE1, active compounds read low 1.04 | locus YHR094C, strain hxt1, active compounds read low 0.978 | locus YHR129C, strain ARP1, active compounds read low 0.961 | locus YHR200W, strain rpn10, active compounds read low 0.974 | locus YIL073C, strain SPO22, active compounds read low 0.713 | locus YIL125W, strain kgd1, active compounds read low 0.982 | locus YIR030C, strain dcg1, active compounds read low 0.988 | locus YJL092W, strain hpr5, active compounds read low 0.923 | locus YJL095W, strain BCK1, active compounds read low 0.961 and 1.01 | locus YJL115W, strain asf1, active compounds read low 0.932 | locus YJL129C, strain trk1, active compounds read low 0.94 | locus YJL134W, strain LCB3, active compounds read low 0.994 | locus YJL154C, strain vps35, active compounds read low 0.964 | locus YJL168C, strain set2, active compounds read low 0.986 | locus YJL187C, strain SWE1 (second series), active compounds read low 0.96
